We go through nine compounds from PubChem BioAssay.

A short description of assay [1]: small molecules captured by biotinylated probe aFSTL3 – biochemical, small-molecule microarray, fluorescence 635/667, stem cell growth factor project, primary screen (AID 1064).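 Also: measures binding of the biotinylated anti-FSTL3 antibody to printed compounds.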 The conditions noted are these: higher = more signal.
Assay [2] can be described thus: binders from COS7 lysate, DM2A8 probe, primary screen, torsin A project, cell lysate, small-molecule microarray, fluorescence 635/667 (AID 1065). Particulars: higher = more signal, COS7 lysate expressing mutant human TOR1A.
Assay [3] can be described thus: small molecules captured by biotinylated probe aFGF2 – biochemical, small-molecule microarray, fluorescence 635/667, stem cell growth factor project, primary screen (AID 1067).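 Also: measures binding of biotinylated aFGF2 protein to printed compounds on slides; z-score merges feature fluorescence and signal-to-noise across triplicate slides.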 Particulars: higher = more signal.
Assay [4] is described as follows: small molecules captured by biotinylated probe aFGF10 – biochemical, small-molecule microarray, fluorescence 635/667, stem cell growth factor project, primary screen (AID 1071).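 Also: score merges 667 nm spot intensity and signal to noise from triplicate slides.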 Particulars: higher = more signal.
The target of assay [5] is Neurogenic locus notch homolog protein 2 (Homo sapiens) (UniProt Q04721). Nature of the assay: small molecules binding Notch2 protein – biochemical, small-molecule microarray, 635 nm fluorescence, stem cell growth factors, primary screen (AID 1073). The conditions noted are these: higher = more signal.
The target in assay [6] is Pro-neuregulin-1, membrane-bound isoform (Homo sapiens) (UniProt Q02297). Nature of the assay: small molecules binding neuregulin-1 protein – biochemical, small-molecule microarray, fluorescence 635/667, psychiatric disease protein project, primary screen (AID 1075).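 Also: score combines 667 nm spot fluorescence with signal to noise.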 Particulars: NRG1 binding, 635 nm fluorescence, higher = more signal.
For assay [7], the system named is Neuregulin-1 EGF-like domain. The assay can be described thus: small molecules binding NRG1 EGF domain – biochemical, small-molecule microarray, 635 nm fluorescence, primary screen (AID 1081).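 Also: binding of the protein to compounds printed on small-molecule microarray slides.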 Particulars: higher = more signal.
The nature of assay [8]: FRG1 expression reporter modulators in myotubes – cell-based, C2C12 myotubes, firefly/Renilla luciferase, luminescence, FRG1 inhibition for FSHD, primary screen (AID 1084). The conditions noted are these: FRG1 promoter luciferase, higher = more signal, called active from +8 up or from −8 down.
A short description of assay [9]: small molecules captured by biotinylated probe aFST – biochemical, small-molecule microarray, fluorescence 635/667, stem cell growth factor project, primary screen (AID 1086).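 Also: score merges 667 nm fluorescence with signal-to-noise of each printed compound spot.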 The conditions noted are these: higher = more signal.
Assay [10] in a line: binders of probe aHhip on microarray, primary screen, stem cell growth factor project, biochemical, small-molecule microarray, fluorescence 635/667 (AID 1087).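 Also: score merges spot fluorescence at 667nm with spot signal to noise ratio.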 Particulars: higher = more signal.
Assay [11] relates to PRMT1 (protein arginine N-methyltransferase 1). The assay can be described thus: small molecules binding arginine methyltransferase PRMT1 – biochemical, small-molecule microarray, 635 nm fluorescence, primary screen (AID 1088).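 Also: binding of Prmt1 protein to compounds spotted on small-molecule microarray slides.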 Particulars: higher = more signal.
The nature of assay [12]: growth effects on S. cerevisiae YJM789 – YJM789 clinical isolate, OD600, 24 h, basal, primary screen (AID 1089).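 Also: growth of clinical yeast isolate S. cerevisiae YJM 789 seeded 1000 cells per well; test concentration not given here.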 The conditions noted are these: higher = more signal, called active from +8 up or from −8 down.
A short description of assay [13]: S. pombe growth modifiers, basal conditions – strain 972, OD600, 24 h, no modulator, primary screen (AID 1090).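 Also: basal condition with compound alone and no growth modifier present; test concentration not given here.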 Particulars: S. pombe 972 growth, higher = more signal, called active from +8 up or from −8 down.
The nature of assay [14]: budding yeast growth modifiers under rapamycin – strain BY4716, OD600, 96 h, primary screen (AID 1091). Also: test concentration not given here. Particulars: S. cerevisiae BY4716 + rapamycin, higher = more signal, called active from +8 up or from −8 down.
Assay [15] concerns the target Torsin-1A-interacting protein 2 (Homo sapiens) (UniProt Q8NFQ8). Nature of the assay: small molecules binding lysate-expressed LULL1 – cell lysate, human LULL1 lysate, 635/667 nm fluorescence, primary screen (AID 1092).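 Also: probe is lysate of COS7 cells overexpressing human LULL1; score merges per-feature 667 nm fluorescence with signal-to-noise.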 The conditions noted are these: small-molecule microarray, hLULL1 lysate binding, 635 nm fluorescence; higher = more signal.
Assay [16] is described as follows: optical density change of DRC41 E. coli – strain DRC41, OD650, 24 h, E. coli filamentation project, primary screen (AID 1093).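 Also: MC1000 strain lacking acrAB efflux and sulA so SOS filamentation is blocked; test concentration not given here.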 Particulars: E. coli DRC41 growth, higher = more signal, called active from +8 up or from −8 down.
A short description of assay [17]: probe aLefty2 binding to arrayed compounds – biochemical, biotinylated probe, 635/667 nm fluorescence, primary screen (AID 1094).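 Also: score merges spot fluorescence near 667 nm with spot signal-to-noise ratio.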 The conditions noted are these: small-molecule microarray, higher = more signal.
The test system of assay [18] is Noggin (protein binding on small-molecule microarray). Nature of the assay: small molecules binding Noggin protein – biochemical, 635/667 nm fluorescence, primary screen (AID 1095).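 Also: score merges 667 nm feature fluorescence with signal to noise over triplicate slides.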 The conditions noted are these: 635 nm fluorescence, higher = more signal.
Assay [19] addresses Neurogenic locus notch homolog protein 3 (Homo sapiens) (UniProt Q9UM47). The assay can be described thus: small molecules binding NOTCH3 protein – biochemical, 635/667 nm fluorescence, primary screen (AID 1096). Particulars: small-molecule microarray, 635 nm fluorescence, higher = more signal.
Assay [20] can be described thus: probe aEGFR binding to arrayed compounds – biochemical, biotinylated probe, 635/667 nm fluorescence, primary screen (AID 1097).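 Also: probe is a biotinylated anti-EGFR antibody binding compounds printed on slides; score combines fluorescence near 667 nm and signal to noise of each spot.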 Particulars: small-molecule microarray, higher = more signal.

Molecules are shown by their SMILES. The source made the active and inactive calls.

Neurogenic locus notch homolog protein 2 (Homo sapiens), sequence (Q04721 whole entry, looked up, canonical isoform): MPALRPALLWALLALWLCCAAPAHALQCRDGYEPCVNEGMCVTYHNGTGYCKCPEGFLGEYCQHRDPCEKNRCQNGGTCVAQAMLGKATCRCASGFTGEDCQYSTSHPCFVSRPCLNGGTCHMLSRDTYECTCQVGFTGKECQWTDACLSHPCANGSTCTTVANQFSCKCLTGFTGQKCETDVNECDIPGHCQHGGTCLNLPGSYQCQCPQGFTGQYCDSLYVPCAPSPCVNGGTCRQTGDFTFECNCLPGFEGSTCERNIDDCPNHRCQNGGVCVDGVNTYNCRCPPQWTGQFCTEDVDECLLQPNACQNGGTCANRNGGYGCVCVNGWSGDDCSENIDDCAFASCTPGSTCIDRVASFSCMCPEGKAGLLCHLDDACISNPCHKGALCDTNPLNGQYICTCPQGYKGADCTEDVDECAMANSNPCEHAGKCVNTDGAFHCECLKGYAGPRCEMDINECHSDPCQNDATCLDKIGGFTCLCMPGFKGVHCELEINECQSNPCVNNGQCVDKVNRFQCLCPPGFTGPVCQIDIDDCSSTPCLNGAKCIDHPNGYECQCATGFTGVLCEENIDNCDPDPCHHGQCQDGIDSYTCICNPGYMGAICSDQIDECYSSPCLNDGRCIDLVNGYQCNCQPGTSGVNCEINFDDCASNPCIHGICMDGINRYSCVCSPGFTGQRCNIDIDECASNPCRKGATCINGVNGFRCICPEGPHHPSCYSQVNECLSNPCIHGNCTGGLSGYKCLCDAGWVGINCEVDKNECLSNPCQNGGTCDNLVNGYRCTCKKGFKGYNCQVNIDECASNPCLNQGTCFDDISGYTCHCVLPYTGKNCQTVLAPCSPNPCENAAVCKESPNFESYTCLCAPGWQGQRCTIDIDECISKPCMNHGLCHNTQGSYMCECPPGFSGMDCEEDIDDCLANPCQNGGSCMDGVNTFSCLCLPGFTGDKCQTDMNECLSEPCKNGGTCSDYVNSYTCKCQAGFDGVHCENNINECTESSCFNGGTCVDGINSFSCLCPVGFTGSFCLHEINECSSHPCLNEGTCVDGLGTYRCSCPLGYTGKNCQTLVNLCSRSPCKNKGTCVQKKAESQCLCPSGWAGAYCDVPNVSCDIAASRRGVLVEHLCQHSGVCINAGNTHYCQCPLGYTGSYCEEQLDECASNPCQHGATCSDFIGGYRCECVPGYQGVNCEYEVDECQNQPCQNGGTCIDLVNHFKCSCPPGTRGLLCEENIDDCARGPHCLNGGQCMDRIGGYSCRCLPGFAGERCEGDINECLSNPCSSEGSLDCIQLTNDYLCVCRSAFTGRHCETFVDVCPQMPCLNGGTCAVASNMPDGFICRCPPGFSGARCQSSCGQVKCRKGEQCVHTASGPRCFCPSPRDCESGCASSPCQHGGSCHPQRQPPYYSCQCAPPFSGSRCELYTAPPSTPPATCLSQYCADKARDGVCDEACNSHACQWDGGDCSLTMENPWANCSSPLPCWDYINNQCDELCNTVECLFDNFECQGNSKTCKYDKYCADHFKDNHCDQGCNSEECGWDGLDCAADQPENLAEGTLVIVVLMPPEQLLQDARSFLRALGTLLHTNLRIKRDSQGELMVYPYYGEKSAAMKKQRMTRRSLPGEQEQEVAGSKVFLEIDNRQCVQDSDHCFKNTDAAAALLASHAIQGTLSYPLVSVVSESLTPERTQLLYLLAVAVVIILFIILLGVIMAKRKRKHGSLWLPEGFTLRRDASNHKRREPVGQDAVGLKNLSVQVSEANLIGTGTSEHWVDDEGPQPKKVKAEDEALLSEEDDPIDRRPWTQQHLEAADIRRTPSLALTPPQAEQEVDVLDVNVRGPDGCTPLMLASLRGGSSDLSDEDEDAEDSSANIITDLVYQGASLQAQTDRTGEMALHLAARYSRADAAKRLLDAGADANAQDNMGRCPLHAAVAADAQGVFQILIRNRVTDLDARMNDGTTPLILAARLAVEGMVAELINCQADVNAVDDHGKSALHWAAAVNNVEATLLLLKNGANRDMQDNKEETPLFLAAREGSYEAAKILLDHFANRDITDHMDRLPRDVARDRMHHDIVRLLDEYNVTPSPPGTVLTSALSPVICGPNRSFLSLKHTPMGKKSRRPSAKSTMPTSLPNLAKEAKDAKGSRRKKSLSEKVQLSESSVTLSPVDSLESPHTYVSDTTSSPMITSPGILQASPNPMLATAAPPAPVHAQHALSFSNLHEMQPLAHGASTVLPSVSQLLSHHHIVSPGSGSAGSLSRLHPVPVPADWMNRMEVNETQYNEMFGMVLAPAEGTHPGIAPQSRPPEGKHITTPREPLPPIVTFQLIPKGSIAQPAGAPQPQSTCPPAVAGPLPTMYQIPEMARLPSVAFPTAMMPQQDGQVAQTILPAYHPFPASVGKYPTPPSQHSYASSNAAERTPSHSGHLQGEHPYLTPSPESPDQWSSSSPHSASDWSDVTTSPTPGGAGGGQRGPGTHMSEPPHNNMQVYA
Torsin-1A-interacting protein 2 (Homo sapiens), sequence (Q8NFQ8 whole entry, looked up): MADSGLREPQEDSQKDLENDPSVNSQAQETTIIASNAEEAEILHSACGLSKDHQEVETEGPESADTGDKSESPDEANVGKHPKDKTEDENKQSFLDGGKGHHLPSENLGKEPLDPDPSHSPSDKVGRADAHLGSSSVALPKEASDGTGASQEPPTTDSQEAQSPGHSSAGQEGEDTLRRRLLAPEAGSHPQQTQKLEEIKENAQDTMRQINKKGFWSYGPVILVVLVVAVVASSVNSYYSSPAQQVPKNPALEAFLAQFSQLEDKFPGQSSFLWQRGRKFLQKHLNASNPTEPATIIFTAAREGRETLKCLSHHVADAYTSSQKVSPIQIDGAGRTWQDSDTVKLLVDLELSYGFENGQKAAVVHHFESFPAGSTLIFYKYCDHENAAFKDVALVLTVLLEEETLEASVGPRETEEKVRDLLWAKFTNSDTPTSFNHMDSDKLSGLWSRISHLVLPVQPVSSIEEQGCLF
Pro-neuregulin-1, membrane-bound isoform (Homo sapiens), sequence (Q02297 whole entry, looked up, the tested form may be a part, canonical isoform): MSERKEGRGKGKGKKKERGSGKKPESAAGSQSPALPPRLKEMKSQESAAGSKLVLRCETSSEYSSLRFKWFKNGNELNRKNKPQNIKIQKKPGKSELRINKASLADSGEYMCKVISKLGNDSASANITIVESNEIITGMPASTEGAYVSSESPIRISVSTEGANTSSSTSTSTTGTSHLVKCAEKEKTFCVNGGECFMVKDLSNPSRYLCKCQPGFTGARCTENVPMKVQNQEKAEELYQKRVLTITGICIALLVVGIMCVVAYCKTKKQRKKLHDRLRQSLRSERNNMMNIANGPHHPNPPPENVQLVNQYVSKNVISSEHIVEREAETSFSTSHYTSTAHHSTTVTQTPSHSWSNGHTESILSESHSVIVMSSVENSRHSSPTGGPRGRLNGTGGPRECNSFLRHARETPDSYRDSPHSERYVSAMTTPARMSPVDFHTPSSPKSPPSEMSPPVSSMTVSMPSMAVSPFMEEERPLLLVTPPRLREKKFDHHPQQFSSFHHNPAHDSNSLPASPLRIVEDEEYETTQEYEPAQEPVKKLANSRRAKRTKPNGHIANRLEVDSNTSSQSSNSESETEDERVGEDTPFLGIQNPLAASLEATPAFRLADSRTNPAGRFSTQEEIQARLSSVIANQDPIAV

Turning to `O=C1O[C@@H](c2ccccc2)[C@@H](c2ccccc2)N2[C@@H](c3ccc(OCCO)cc3)[C@]3(C(=O)Nc4ccc(C#CCCO)cc43)[C@@H](C(=O)O)[C@H]12`, the composite z-score was 1.47 in [1]; 0.431 in [2]; 0.213 in assay [3]; 0.749 in assay [4]; 0.882 in assay [5]; 1.46 in [6]. The composite z-score stood at 1.24 in assay [7]; 1.9 in assay [9]; 0.102 in assay [10]; 1.53 in assay [11]; 2.68 in [15]; 1.03 in [17]. The composite z-score came out at 1.31 in [18], 1.04 in [19] and 0.853 in [20]. The z-score was -1.75 (inactive) in assay [8]; 0.659 (inactive) in assay [12]; 0.799 (inactive) in assay [13]; -0.261 (inactive) in assay [14]; 0.543 (inactive) in [16].

Turning to `CN(C)CCCNC(=O)[C@@]1(C)c2ccccc2C(=O)N(Cc2ccc(OC(F)(F)F)cc2)[C@H]1c1ccc(CO)cc1`, the composite z-score in assay [1] was 0.462; in [2], -0.674; in assay [3], -0.0587; in [4] it was -0.959; in assay [5], -0.538; in assay [6], 1.35. Also, the composite z-score in assay [7] is 0.161; in assay [9], -0.329; in assay [10], -0.435; in assay [11] it was 1.21; in assay [15] it was 1.53; in assay [17], 0.0239. For the same compound, the composite z-score in assay [18] is -0.552; in [19], -0.0992; in [20], -0.229. For the same compound, the z-score was -2.46 (inactive) in assay [8]; -1.7 (inactive) in assay [12]; -1.93 (inactive) in [13]; -1.42 (inactive) in assay [14]; 0.649 (inactive) in [16].

As for `C=C(CCCC)/C(=C/C[C@H](OC(C)=O)c1cccc(OCCO)c1)c1cnc2ccccc2c1`, the composite z-score in assay [1] was 0.243; in assay [2], -0.194; in assay [3], -0.116; in assay [4], 0.0835; in [5] it was 0.16; in [6], -0.0759. Further, the composite z-score in assay [7] is 0.244; in [9], -0.381; in assay [10], -0.0994; in assay [11], 0.12; in [15] it was -0.0488; in assay [17] it was -0.116. In addition, the composite z-score in assay [18] is -0.271; in [19] it was 0.0799; in assay [20], -0.169. For the same compound, the z-score in [8] was -0.45 (inactive); in assay [12], 1.94 (inactive); in assay [13] it was 0.924 (inactive); in assay [14], 1.32 (inactive); in assay [16], 0.442 (inactive).

As for `COCCOC(=O)N1C(=O)[C@@]2(c3cc(C#CCC(C(=O)OC)C(=O)OC)ccc31)[C@H](C(=O)Nc1nc3ccccc3s1)[C@H]1C(=O)O[C@H](c3ccccc3)[C@H](c3ccccc3)N1[C@@H]2c1ccc(O)cc1`, the composite z-score in assay [1] was -0.566; in [2] it was 0.304; in [3], 0.412; in assay [4], 0.742; in [5], 1.45; in assay [6], 0.158. The composite z-score came to 1.3 in assay [7]; 0.805 in assay [9]; 0.314 in [10]; 1.53 in assay [11]; 2.51 in assay [15]; 0.0085 in [17]. Moreover, the composite z-score was 0.92 in assay [18], 1.04 in [19] and 0.107 in assay [20]. For the same compound, the z-score in [8] is 0.203 (inactive); in assay [12], 1.42 (inactive); in assay [13], 0.431 (inactive); in assay [14] it was 1.16 (inactive); in [16], 0.28 (inactive).

Take `CC1CC/C=C\[C@H]2OC34C=CCN(Cc5ccccc5)C(=O)[C@H]3N(CCCCCCO)C(=O)[C@@H]4C2C(=O)O1` (stereo not given in full): the composite z-score is 0.261 in assay [1]; 0.96 in assay [2]; -0.116 in [3]; -0.994 in assay [4]; -0.763 in assay [5]; 1.91 in assay [6]. The composite z-score in assay [7] is 1.19; in [9], -0.696; in assay [10], -0.226; in [11] it was 0.661; in [15], 2.31; in assay [17], -0.163. Besides, the composite z-score in [18] was -1.78; in assay [19], -0.397; in [20], -0.0773. For the same compound, the z-score was -0.1 (inactive) in [8]; -0.617 (inactive) in assay [12]; -0.623 (inactive) in assay [13]; -0.482 (inactive) in assay [14]; 0.246 (inactive) in [16].

`C=CCN1Cc2ccccc2[C@H]2OC(c3ccc(OCCCO)cc3)=N[C@@]2(CCS(=O)(=O)c2ccccc2)C1=O`: the composite z-score in assay [1] came out at 1.14; in assay [2], 0.852; in [3], 0.0814; in [4] it was 0.201; in [5], 1.47; in assay [6], 1.61. Besides, the composite z-score is 1.35 in [7]; 0.932 in [9]; -0.226 in assay [10]; 1.55 in [11]; 2.29 in assay [15]; 0.319 in assay [17]. Further, the composite z-score in assay [18] is 1.33; in [19], 1.05; in assay [20] it was 0.124. For the same compound, the z-score in assay [8] was -0.908 (inactive); in [12], 0.601 (inactive); in assay [13] it was 0.546 (inactive); in assay [14] it was 5.35 (inactive); in [16], 0.557 (inactive).

With `O=C(NCc1ccccc1)[C@@H]1c2ccccc2C(=O)N(Cc2ccc(OC(F)(F)F)cc2)[C@H]1c1ccc(CO)cc1`, the composite z-score in [1] was 0.85; in assay [2] it was 0.0787; in assay [3] it was -0.0784; in [4], -0.225; in assay [5], -0.674; in [6], 1.19. In addition, the composite z-score was 0.921 in assay [7]; 0.0209 in [9]; 0.321 in [10]; 0.594 in [11]; 2.62 in assay [15]; -0.128 in assay [17]. For the same compound, the composite z-score in [18] is -0.262; in [19], -0.577; in assay [20], 0.148. In addition, the z-score was -1.37 (inactive) in [8]; -0.347 (inactive) in [12]; -0.753 (inactive) in [13]; -0.574 (inactive) in assay [14]; 0.301 (inactive) in assay [16].

Regarding `CN1C(=O)C2C=CC(C(O)c3ccc(-c4ccccc4)s3)N(NC(=O)OC(C)(C)C)C2C1=O` (stereo not given), the composite z-score in assay [1] was 0.905; in assay [2], 0.286; in assay [3], -0.229; in assay [4], 0.419; in assay [5], 1.58; in assay [6], 1.88. In addition, the composite z-score in assay [7] is 1.21; in assay [9], 0.913; in assay [10], -0.0618; in [11] it was 0.938; in assay [15], 2.92; in assay [17], 0.367. The composite z-score is -0.0619 in [18], 0.687 in assay [19] and -0.033 in [20]. The z-score in assay [8] is 0.392 (inactive); in assay [12], -0.673 (inactive); in assay [13], 1.47 (inactive); in assay [14], 0.0406 (inactive); in assay [16], -0.328 (inactive).

For `CCCNC(=O)[C@@]1(c2ccc([N+](=O)[O-])cc2)CC(=O)N(C(C)C)[C@@H]1c1ccc(CO)cc1`, the composite z-score in [1] was 0.829; in assay [2] it was -0.22; in assay [3] it was -0.111; in [4], -0.904; in assay [5] it was -1.73; in assay [6], 0.0532. Also, the composite z-score was 0.843 in assay [7]; -1.14 in assay [9]; -0.0618 in assay [10]; -0.854 in assay [11]; 1.41 in assay [15]; -0.268 in [17]. The composite z-score in [18] is -1.27; in assay [19], -0.124; in assay [20] it was -0.278. The z-score in assay [8] is -0.558 (inactive); in assay [12] it was -0.836 (inactive); in assay [13] it was -1 (inactive); in [14], -0.594 (inactive); in assay [16], 0.353 (inactive).
